These results are taken from PubChem BioAssay (Tox21).

A short description of experiment [1]: qHTS RealTime-Glo MT Cell Viability Assay in HepG2 cells - 40 hour (AID 1224870). Further: nearly all actives have a fitted effect of over 50% in size. In short, it runs like this: (§1)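 HepG2 cells mixed with RealTime-Glo MT reagents (NanoLuc plus cell-permeant prosubstrate) were seeded at 600 cells/well, incubated 5 h at 37 C/5% CO2, then pinned with compounds in DMSO; nonlytic luminescence tracked viability during 40 h treatment.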
(qHTS replaces the single test concentration by a dilution series.)

Experiment [2] is described as follows: A CellTox Green Cytotoxicity Assay to monitor cytotoxicity in HEK293 cells - 40 hour (AID 1224871). Further: nearly all actives have a fitted effect of over 45% in size. Summed up:
(§2)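 Seeding of HEK293 cells together with cytotoxicity dye preceded a 5 h incubation at 37 C/5% CO2. Test compounds in DMSO were then added and fluorescence monitored across 40 h.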

A short description of experiment [3]: qHTS RealTime-Glo MT Cell Viability Assay in HEK293 cells - 16 hour (AID 1224872). Further: top concentration of the series differs between compounds; nearly all actives have a fitted effect of over 50% in size. Summed up:
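Reads taken at 0, 8, 16, 24, 32 and 40 h from the same wells. HEK293 cells (600/well) carried RealTime-Glo reagents from seeding, with compound added after a 5 h settle at 37 C.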

Experiment [4] in a line: qHTS RealTime-Glo MT Cell Viability Assay in HepG2 cells - 8 hour (AID 1224873). Further: nearly all actives have a fitted effect of over 55% in size. Summed up: as §1
Experiment [5] in a line: A CellTox Green Cytotoxicity Assay to monitor cytotoxicity in HEK293 cells - 24 hour (AID 1224875). Further: series mostly up to about 77 µM; nearly all actives have a fitted effect of over 45% in size. In short, it runs like this: as §2
Experiment [6] is described as follows: A CellTox Green Cytotoxicity Assay to monitor cytotoxicity in HepG2 cells - 16 hour (AID 1224876). Further: nearly all actives have a fitted effect of over 45% in size. Summed up: (§3)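 Nonlytic assay: viable cells exclude the dye, so fluorescence scales with cell death. HepG2 at 600 cells/well, compounds added after 5 h, signal read across 40 h.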
Experiment [7] can be described thus: qHTS RealTime-Glo MT Cell Viability Assay in HepG2 cells - 32 hour (AID 1224877). Further: nearly all actives have a fitted effect of over 55% in size. Summed up: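 HepG2 suspension premixed with RealTime-Glo reagents is plated at 600 cells per well and left 5 h at 37 C/5% CO2. Compounds in DMSO then go in, and bioluminescence reflecting viable cell number is recorded over 40 h.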
The nature of experiment [8]: A CellTox Green Cytotoxicity Assay to monitor cytotoxicity in HepG2 cells - 24 hour (AID 1224878). Further: nearly all actives have a fitted effect of over 45% in size. In short, it runs like this: as §3
Experiment [9] in a line: A CellTox Green Cytotoxicity Assay to monitor cytotoxicity in HepG2 cells - 40 hour (AID 1224879). Further: nearly all actives have a fitted effect of over 40% in size. Further: potency means the concentration at half of the fitted maximal effect. Summed up:
as §3

Experiment [10] can be described thus: qHTS RealTime-Glo MT Cell Viability Assay in HEK293 cells - 40 hour (AID 1224874). Further: nearly all actives have a fitted effect of over 50% in size. Further: potency means the concentration at half of the fitted maximal effect. Conditions: RealTime-Glo luminescence; max response: stronger effect = lower value. Summed up: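 Tox21 screen in HEK293 using RealTime-Glo MT chemistry, with cells and reagent co-dispensed. Luminescence proportional to viable cell number was captured at intervals during 40 h compound exposure at 37 C.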

Each structure is given as a SMILES string. Results filed as inconclusive are left out. Unmarked numbers belong to inactive results. Calls of active or inactive are those of the source. The call rests on the fitted dose curve; in most records, active means well fitted curve in the direction sought with a large enough effect in the repeat runs; inconclusive means weak or mixed curves; inactive means no such curve, though single readings can be large; an effect the other way counts as inactive or inconclusive.
On the % scale 0 is the no-effect control and ±100 the full control effect.

Turning to `CC(COC(C)(C)C)OCCCO` (stereo unspecified), the call in experiment [1], in experiment [4], in [5], in experiment [6], in [7] and in [8] was inactive. In addition, the Potency result in experiment [2], in experiment [3] and in experiment [9] was “inactive” throughout.

For `OCCC(F)(F)C(F)(F)C(F)(F)C(F)(F)C(F)(F)C(F)(F)C(F)(F)C(F)(F)F`, the result in experiment [1], in experiment [4], in experiment [5], in [6], in experiment [7] and in experiment [8] was inactive. Further, the Potency result in experiment [2], in experiment [3] and in [9] was “inactive” in each case.

`CCO[Si](CCCS)(OCC)OCC`: the result in [1], in experiment [4], in experiment [5], in [7] and in experiment [8] was inactive. Also, the Potency result in experiment [2] and in experiment [9] was “inactive” throughout. In experiment [10], the max response was 16.1%.

With `Cc1nc2n(c(=O)c1CCN1CCC(c3noc4cc(F)ccc34)CC1)CCC[C@H]2O`, the activity change, negative = cytotoxic in experiment [1] is 0.984% [at 15.8 µM]; in experiment [7], 0.664% [at 15.8 µM]. Besides, the figures for the cytotoxicity increase in experiment [2], in [6] and in experiment [9] were 6.76% [at 15.8 µM], -0.968% [at 15.8 µM] and 0.318% [at 15.8 µM], respectively. For the same molecule, in experiment [4], the viability change, negative = cytotoxic was -0.0945% [at 15.8 µM]. In [5], the activity change was -3.48% [at 15.8 µM]. Further, the cytotoxicity in [8] was 0.861% [at 15.8 µM].

For the molecule `COCCOCCOCCOCCOCCO`, the molecule was classed as inactive in [1], in experiment [4], in experiment [5], in experiment [6], in experiment [7] and in experiment [8]. The Potency entry in experiment [2] and in experiment [9] was “inactive” throughout. Further, in [10], the max response is 0.969%.

With `N#Cc1ccc(C(=O)O)cc1`, the result in experiment [1], in experiment [4], in [5], in experiment [6], in experiment [7] and in experiment [8] was inactive. Besides, the Potency entry in experiment [2] and in experiment [9] was “inactive” in each case. In addition, the max response in experiment [10] was 3.59%.

Consider `O=C(CCNNC(=O)c1ccncc1)NCc1ccccc1`, for which the molecule was called inactive in experiment [1], in experiment [4], in [5], in experiment [6], in experiment [7] and in [8]. In addition, the Potency entry in [2] and in experiment [9] was “inactive” throughout. For the same molecule, the max response in experiment [10] was 3.81%.

As to `CCCCCCCCSCC`, the molecule was called inactive in experiment [1], in experiment [4], in [6], in experiment [7] and in [8]. Also, the Potency entry in experiment [2] and in [9] was “inactive” each time. Moreover, the max response in experiment [10] was 7.92%.

Turning to `C[Si](C)(C)C`, the call in experiment [1], in experiment [4], in experiment [5], in [6], in experiment [7] and in experiment [8] was inactive. The Potency entry in [2] and in experiment [9] was “inactive” throughout. Also, in experiment [10], the max response was 7.29%.

With `CCCCCCCCC(=O)Cl`, the result in experiment [1], in [4], in experiment [5], in [6], in [7] and in [8] was inactive. Further, the Potency entry in [2] and in experiment [9] was “inactive” each time. Besides, the max response in experiment [10] is 10.1%.

For `CC(C)CC(C)CC(C)CC(C)COC(=O)c1ccccc1C(=O)OCC(C)CC(C)CC(C)CC(C)C` (stereo unspecified), the outcome in experiment [1], in experiment [4], in [5], in [6], in [7] and in experiment [8] was inactive. Further, the Potency entry in experiment [2] and in [9] was “inactive” throughout. Moreover, in [10], the max response is 4.21%.

`CCCCCCOc1ccccc1C(N)=O`: the call in experiment [1], in experiment [4], in [5], in experiment [6], in [7] and in experiment [8] was inactive. Also, the Potency entry in experiment [2] is “inactive”. Further, the Potency in experiment [10] was 10.7 µM (active).

As for `CCCCCCCCCCCCCC`, the call in experiment [1], in experiment [4], in experiment [5], in [7] and in experiment [8] was inactive. Also, the Potency result in experiment [2] and in experiment [9] was “inactive” each time. Moreover, in [10], the max response is 3.06%.

Turning to `O=C1O[C@@H]2[C@@H](O)[C@H](O)O[C@@H]2[C@H]1O`, the outcome in experiment [1], in experiment [4], in [5] and in experiment [7] was inactive. In addition, the Potency entry in [2], in experiment [3] and in experiment [9] was “inactive” in each case. The max response in [10] was -0.399%.

For `Cc1ccccc1N=O`, the call in experiment [1], in [4], in experiment [5] and in experiment [7] was inactive. Besides, the Potency result in experiment [2], in [3] and in [9] was “inactive” in each case. Further, the max response in experiment [10] is 9.08%.

With `CC(=O)Nc1cccc(C)c1`, the molecule was called inactive in experiment [1], in [4], in [5], in [6], in [7] and in experiment [8]. The Potency result in [2] and in experiment [9] was “inactive” throughout.

As for `Cc1c(I)c(=O)n(-c2ccccc2)n1C`, the result in experiment [1], in experiment [4], in experiment [5], in experiment [6] and in experiment [7] was inactive. Also, the Potency result in experiment [2] and in experiment [9] was “inactive” throughout. Also, in experiment [10], the max response was -1.2%.

With `COc1ccc2nc(SCc3ncc(C)c(OC)c3C)[nH]c2c1`, the molecule was classed as inactive in experiment [1], in experiment [4], in experiment [6], in experiment [7] and in experiment [8]. The Potency entry in [2] and in experiment [9] was “inactive” each time.

Regarding `CN(C)CCOCCO`, the outcome in [1], in experiment [4], in experiment [5], in experiment [6], in experiment [7] and in experiment [8] was inactive. In addition, the Potency result in experiment [2] and in experiment [9] was “inactive” throughout. The max response in [10] was -8.11%.

Consider `CC1=CCC(C(C)C)=CC1`, for which the result in experiment [1], in experiment [4], in [5], in experiment [6], in experiment [7] and in experiment [8] was inactive. In addition, the Potency result in experiment [2] and in experiment [9] was “inactive” throughout. In addition, the max response in experiment [10] is -3.87%.

For the molecule `C=CCCCCCCCCCCCC`, the molecule was called inactive in [1], in experiment [4], in [5], in experiment [7] and in [8]. Moreover, the Potency result in [2] and in [9] was “inactive” throughout. Besides, the max response in experiment [10] was -0.0097%.

Turning to `O=C(Nc1ccc(Cl)c(Cl)c1)C1CC1`, the molecule was classed as inactive in [1], in [4], in experiment [6], in experiment [7] and in experiment [8]. Moreover, the Potency entry in [2] and in experiment [9] was “inactive” in each case. Besides, the Potency in [10] was 8.49 µM (active).

Consider `Cc1ccccc1C(=O)Nc1ccc(C(=O)N2CCCC(N(C)C)c3ccccc32)cc1` (stereo unspecified), for which the molecule was called inactive in [1], in experiment [4], in experiment [5] and in experiment [7]. Moreover, the Potency entry in [2] and in [3] was “inactive” in each case. Further, in [9], the Potency was 6.74 µM (active).

`O=C(/N=N/C(=O)OCc1ccccc1)OCc1ccccc1`: the outcome in [1], in experiment [5], in [6], in experiment [7] and in [8] was inactive. In addition, the Potency entry in experiment [2], in experiment [3] and in [9] was “inactive” each time. Besides, the max response in experiment [10] is -13.7%.
